# Measured values from PubChem BioAssay AID602310 (National Center for Advancing Translational Sciences (NCATS), 2012).
# Hit rate of the full screen: of about 410,000 compounds, about 310 (0.076%) were called active. Inconclusive results (about 2%) are left out. The sample holds actives, similar compounds and a random draw of the others, so the mix is not that of the screen. Calls come from the whole dose curve; as a rule, active = well fitted curve in the direction sought with a large enough effect; inconclusive = small, poorly fitted or top-dose-only effect; inactive = flat fitted curve, though single readings scatter.
# Molecular target: DNA dC->dU-editing enzyme APOBEC-3G (Homo sapiens) (UniProt Q9HC16)
# Experiment: qHTS for Inhibitors of Vif-A3G Interactions: qHTS; note: nearly all actives have a fitted effect of over 60% in size;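 for activity, negative = active: hits raise eYFP signal because A3G escapes Vif-driven loss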
# Settings: HeLa A3G-eYFP + Vif (tagged APOBEC3G with the HIV-1 protein that degrades it), YFP fluorescence, overnight; series mostly up to 46.1 µM; activity, negative = active: at the top concentration
# Excerpt: The recent discovery and characterization of host restriction factors, which provide a potent defense to invading retroviruses, has provided new targets for antiviral drug development. APOBEC3G (A3G) and APOBEC3F (A3F) are potent cytidine deaminases that block HIV-1 replication; HIV-1 expresses the Vif protein, which counteracts A3G and A3F by binding to them and inducing their proteasomal degradation. The Vif-A3G and Vif-A3F interactions provide two potential targets for development of small molecules which can interfere with the ability of Vif to degrade A3G or A3F. […] To identify inhibitors that can interfere with Vif mediated degradation of A3G and A3F, we have developed Hela cell lines that stably express A3G or A3F tagged with eYFP at the C-terminal end (A3G-eYFP or A3F-eYFP, respectively) and Vif. In the absence of an inhibitor, Vif induces degradation of A3G-eYFP and A3F-eYFP, and the cells are not fluorescent. In the presence of an inhibitor, it is expected that Vif will be unable to degrade A3G-eYFP and/or A3F-eYFP, resulting in an increase in yellow fluorescence. In this assays Vif A3G was screened against the Molecular Library Small Molecule Repository (MLSMR). NIH Chemical Genomics Center [NCGC] NIH Molecular Libraries Probe Centers Network [MLPCN] MLPCN Grant: MH093245 Assay Submitter (PI): Vinay Pathak, National Cancer Institute
# 5 uL of 700 cells/well of A3G-YFP cells are dispensed into black, clear bottom plates. The plates are incubated overnight at 37 deg C. 23 nL of compounds are added by pintool. The plates are incubated overnight at 37 deg C and then read on the TTP Acumen (Ex 488/ Em 500-530).
# % is set by controls: 0 for no effect and ±100 for the full control effect; potency is the fitted concentration of half-maximal effect.
# DNA dC->dU-editing enzyme APOBEC-3G (Homo sapiens), sequence (Q9HC16 whole entry, looked up): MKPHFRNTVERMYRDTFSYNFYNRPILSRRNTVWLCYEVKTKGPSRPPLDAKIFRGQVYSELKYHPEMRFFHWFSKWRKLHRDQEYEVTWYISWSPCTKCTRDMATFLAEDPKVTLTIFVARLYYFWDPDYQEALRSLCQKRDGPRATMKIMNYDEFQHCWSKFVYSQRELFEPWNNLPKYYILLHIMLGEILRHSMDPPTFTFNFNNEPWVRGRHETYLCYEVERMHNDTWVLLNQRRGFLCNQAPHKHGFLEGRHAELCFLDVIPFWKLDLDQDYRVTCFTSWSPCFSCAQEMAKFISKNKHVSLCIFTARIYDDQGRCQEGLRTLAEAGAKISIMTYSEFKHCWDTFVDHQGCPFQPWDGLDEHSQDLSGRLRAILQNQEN
Structure (SMILES),"activity, negative = active",Potency
ClCCN(CCCl)c1ccc(C=Nc2ccc(/C=C/c3ccnc4ccccc34)cc2)cc1,-17.1% (inactive),
CCC(=NCCc1ccccc1)c1c(O)n(C2CCCCC2)c(=O)[nH]c1=O,-0.155% (inactive),
O=c1[nH]c(=O)n(Cc2ccccc2)c(O)c1/C=N/Nc1c(F)c(F)c(F)c(F)c1F,-1.03% (inactive),
CC/C(=N\NC(=O)c1ccccc1O)c1c(O)n(Cc2ccccc2)c(=O)[nH]c1=O,,10 µM (active)
